According to PubChem BioAssay (EPA / NIEHS):
Calls of active or inactive are those of the source. The calls were made as follows: active = hit-call score of the fitted dose curve at least 0.9, where 1 is the maximum; inactive = score below 0.9.

The molecules below were run on Cyclin Dependent Kinase Inhibitor 1A (CDKN1A), CDKN1A (gene 1026) (assay: LTEA_HepaRG_CDKN1A: Life Technologies and Expression Analysis (LTEA) Assay for Cyclin Dependent Kinase Inhibitor 1A (CDKN1A) using HepaRG (AID 2283450)). Conditions: mRNA level, 48 h; actives raise or lower the signal.
How it was run: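 HepaRG, 48 h dosing, 8-pt half-log series from 100 uM top, 0.5% DMSO vehicle, duplicates. Readout: TaqMan qRT-PCR of CDKN1A transcript, housekeeping-normalized (ACTB, GAPDH, POLR2A). Up/down curve fit relative to DMSO.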

Compound | outcome
COCCOCCOCCOC | inactive
CNCc1ccc(NC(=O)c2c[nH]c3c2C(=O)CCC3)cc1 | inactive
C1=CCCC=CCCC=CCC1 | inactive
CC[C@H]1OC(=O)[C@H](C)[C@@H](O[C@H]2C[C@@](C)(OC)[C@@H](O)[C@H](C)O2)[C@H](C)[C@@H](O[C@@H]2O[C@H](C)C[C@H](N(C)C)[C@H]2O)[C@](C)(O)C[C@@H](C)C(=O)[C@H](C)[C@@H](O)[C@]1(C)O | inactive
CC(O)CN(CCN(CC(C)O)CC(C)O)CC(C)O (stereo not drawn) | inactive
CC(C)=CCC/C(C)=C/CO | inactive
CC1(C)C(=O)N(Br)C(=O)N1Br | inactive
O=C1CCC(N2C(=O)c3ccccc3C2=O)C(=O)N1 (stereo not drawn) | inactive
CCNc1ccccc1 | inactive
CC(C)=CCC/C(C)=C\CO | inactive
Clc1nc(Cl)c(Cl)c(Cl)c1Cl | inactive
O=C(O)c1cccc(Oc2ccccc2)c1 | inactive
Cc1ccc(C)c(O)c1 | inactive
O=C(O)CCN(C1(C(=O)NO)CCCC1)S(=O)(=O)c1ccc(Oc2ccc(F)cc2)cc1 | inactive
O=C1OC(=O)C2C3C=CC(C3)C12 (stereo not drawn) | inactive

The molecules below were run on Cyclin D1 (CCND1), CCND1 (gene 595) (assay: LTEA_HepaRG_CCND1: Life Technologies and Expression Analysis (LTEA) Assay for Cyclin D1 (CCND1) using HepaRG (AID 2283451;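 as to AC50: differentiated human HepaRG liver cells in serum-free induction medium; TaqMan qRT-PCR transcript level normalised to ACTB GAPDH and POLR2A housekeeping genes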)). Conditions: mRNA level, 48 h; actives raise or lower the signal.
How it was run: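 qRT-PCR (Fluidigm 96.96 array) read-out of transcript level, housekeeping-normalized (ACTB/GAPDH/POLR2A). HepaRG cells, 48 h chemical exposure, 8-point half-log series from 100 uM, 0.5% DMSO vehicle; gain or loss relative to DMSO baseline.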

Compound | outcome | AC50
COCCOCCOCCOC | inactive | –
O=C(NS(=O)(=O)/C=C/c1ccccc1)c1ccc(F)cc1Cl | inactive | –
CNCc1ccc(NC(=O)c2c[nH]c3c2C(=O)CCC3)cc1 | inactive | –
C1=CCCC=CCCC=CCC1 | inactive | –
CC[C@H]1OC(=O)[C@H](C)[C@@H](O[C@H]2C[C@@](C)(OC)[C@@H](O)[C@H](C)O2)[C@H](C)[C@@H](O[C@@H]2O[C@H](C)C[C@H](N(C)C)[C@H]2O)[C@](C)(O)C[C@@H](C)C(=O)[C@H](C)[C@@H](O)[C@]1(C)O | inactive | –
Cn1c(=O)c2c(ncn2C)n(C)c1=O | inactive | –
CC(O)CN(CCN(CC(C)O)CC(C)O)CC(C)O (stereo not drawn) | – | 12.5 µM (active)
CC(=O)OCCC(C)C | inactive | –
CC(C)=CCC/C(C)=C/CO | inactive | –
CC1(C)C(=O)N(Br)C(=O)N1Br | inactive | –
CCOC(=O)CC(CC(=O)OCC)(OC(C)=O)C(=O)OCC | inactive | –
O=C1CCC(N2C(=O)c3ccccc3C2=O)C(=O)N1 (stereo not drawn) | inactive | –
CCCCC(CC)COC(=O)c1ccc(C(=O)OCC(CC)CCCC)cc1 (stereo not drawn) | inactive | –
CCNc1ccccc1 | inactive | –
O=c1n(CC2CO2)c(=O)n(CC2CO2)c(=O)n1CC1CO1 (stereo not drawn) | inactive | –
CCn1nc(Cc2ccccc2)cc1C1CCN(C[C@H]2C[C@H](N(C)[C@@H](C(=O)O)C(C)C)C[C@@H]2c2cccc(F)c2)CC1 | inactive | –
CCCN(C1CCN(C(=O)C2CCNCC2)CC1)[C@@H]1CCc2ccc(OC)cc2C1 | – | 50 µM (active)
O=C(O)c1cc(N=Nc2ccc(S(=O)(=O)Nc3ccccn3)cc2)ccc1O | inactive | –
C1N2CN3CN1CN(C2)C3 | inactive | –
CC(C)=CCC/C(C)=C\CO | inactive | –
Clc1nc(Cl)c(Cl)c(Cl)c1Cl | inactive | –
CCCCC(CC)COC(=O)CCCCCCCCC(=O)OCC(CC)CCCC (stereo not drawn) | inactive | –
Cn1cnc([N+](=O)[O-])c1Sc1ncnc2nc[nH]c12 | inactive | –
O=C(O)c1cccc(Oc2ccccc2)c1 | inactive | –
CC/C(=C\C(=N/O)C(N)=O)C(C)[N+](=O)[O-] (stereo not drawn) | inactive | –
Cc1ccc(C)c(O)c1 | inactive | –
O=C(O)CCN(C1(C(=O)NO)CCCC1)S(=O)(=O)c1ccc(Oc2ccc(F)cc2)cc1 | inactive | –
O=C(CCCCCCCCc1cccnc1)N1CCC(C=C(c2ccccc2)c2ccccc2)CC1 | inactive | –
O=C1OC(=O)C2C3C=CC(C3)C12 (stereo not drawn) | inactive | –

These molecules were tested on catalase (CAT), CAT (gene 847) (assay: LTEA_HepaRG_CAT: Life Technologies and Expression Analysis (LTEA) Assay for catalase (CAT) using HepaRG (AID 2283452)). Conditions: mRNA level, 48 h; actives raise or lower the signal.
How it was run: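 HepaRG cells in serum-free induction medium, 0.5% DMSO vehicle, exposed 48 h in duplicate over 8 half-log concentrations from 100 uM. CAT mRNA measured by qRT-PCR, normalized to ACTB, GAPDH, POLR2A; bidirectional fit versus DMSO.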

Compound | outcome | AC50
COCCOCCOCCOC | inactive | –
O=C(NS(=O)(=O)/C=C/c1ccccc1)c1ccc(F)cc1Cl | inactive | –
CNCc1ccc(NC(=O)c2c[nH]c3c2C(=O)CCC3)cc1 | inactive | –
C1=CCCC=CCCC=CCC1 | inactive | –
CC[C@H]1OC(=O)[C@H](C)[C@@H](O[C@H]2C[C@@](C)(OC)[C@@H](O)[C@H](C)O2)[C@H](C)[C@@H](O[C@@H]2O[C@H](C)C[C@H](N(C)C)[C@H]2O)[C@](C)(O)C[C@@H](C)C(=O)[C@H](C)[C@@H](O)[C@]1(C)O | inactive | –
Cn1c(=O)c2c(ncn2C)n(C)c1=O | inactive | –
CC(O)CN(CCN(CC(C)O)CC(C)O)CC(C)O (stereo not drawn) | inactive | –
CC(=O)OCCC(C)C | inactive | –
CC(C)=CCC/C(C)=C/CO | inactive | –
CC1(C)C(=O)N(Br)C(=O)N1Br | inactive | –
CCOC(=O)CC(CC(=O)OCC)(OC(C)=O)C(=O)OCC | inactive | –
O=C1CCC(N2C(=O)c3ccccc3C2=O)C(=O)N1 (stereo not drawn) | inactive | –
CCCCC(CC)COC(=O)c1ccc(C(=O)OCC(CC)CCCC)cc1 (stereo not drawn) | inactive | –
CCNc1ccccc1 | inactive | –
O=c1n(CC2CO2)c(=O)n(CC2CO2)c(=O)n1CC1CO1 (stereo not drawn) | inactive | –
CCn1nc(Cc2ccccc2)cc1C1CCN(C[C@H]2C[C@H](N(C)[C@@H](C(=O)O)C(C)C)C[C@@H]2c2cccc(F)c2)CC1 | inactive | –
CCCN(C1CCN(C(=O)C2CCNCC2)CC1)[C@@H]1CCc2ccc(OC)cc2C1 | – | 50.1 µM (active)
O=C(O)c1cc(N=Nc2ccc(S(=O)(=O)Nc3ccccn3)cc2)ccc1O | inactive | –
C1N2CN3CN1CN(C2)C3 | inactive | –
CC(C)=CCC/C(C)=C\CO | inactive | –
Clc1nc(Cl)c(Cl)c(Cl)c1Cl | inactive | –
CCCCC(CC)COC(=O)CCCCCCCCC(=O)OCC(CC)CCCC (stereo not drawn) | inactive | –
Cn1cnc([N+](=O)[O-])c1Sc1ncnc2nc[nH]c12 | – | 1.69 µM (active)
O=C(O)c1cccc(Oc2ccccc2)c1 | inactive | –
CC/C(=C\C(=N/O)C(N)=O)C(C)[N+](=O)[O-] (stereo not drawn) | inactive | –
Cc1ccc(C)c(O)c1 | inactive | –
O=C(O)CCN(C1(C(=O)NO)CCCC1)S(=O)(=O)c1ccc(Oc2ccc(F)cc2)cc1 | inactive | –
O=C(CCCCCCCCc1cccnc1)N1CCC(C=C(c2ccccc2)c2ccccc2)CC1 | – | 22.5 µM (active)
O=C1OC(=O)C2C3C=CC(C3)C12 (stereo not drawn) | inactive | –
